Assay results taken from the supplement of paper PMC10849652.
The full data set covers some 8,800 targets. This sample favours those with a hit. About 0.5% of all pairs of compound and target were hits. A number with no mark means an inactive call.

Assays:
Experiment in all cases: log2 fold change, soluble protein after heating vs DMSO (PISA); higher = thermal stabilisation; K562 lysate, 10 uM; active = over 0.2 and 3.5 SD of the protein, either way, in both replicates (recomputed)
vemurafenib = compound: CCCS(=O)(=O)Nc1ccc(F)c(C(=O)c2c[nH]c3ncc(-c4ccc(Cl)cc4)cc23)c1F [vemurafenib]
Outline: (§1)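 A 30 min treatment with 10 μM compound was applied to crude K562 extract at 1 mg/mL protein in PBS pH 7.4 with 1 mM MgCl2. Heating for 3 min spanned 48°C-58°C, after which aliquots were pooled, adjusted to 0.5% NP-40 at 4°C and spun at 21,000xg for 90 min. TMTpro 16plex LC-MS/MS of the supernatant, with channel sums equalised, gave values recorded as log-two fold change in thermal stability against solvent controls, from duplicates.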

[1] = compound: CCCS(=O)(=O)Nc1ccc(F)c(C(=O)c2c[nH]c3ncc(Cl)cc23)c1F
Outline: as §1

barasertib = compound: CCN(CCCOc1ccc2c(Nc3cc(CC(=O)Nc4cccc(F)c4)[nH]n3)ncnc2c1)CCOP(=O)(O)O [barasertib]
Outline: as §1

[2] = compound: CC[C@@H]1C(=O)N(C)c2cnc(Nc3ccc(C(=O)NC4CCN(C)CC4)cc3OC)nc2N1C1CCCC1
Outline: as §1

volasertib = compound: CC[C@@H]1C(=O)N(C)c2cnc(Nc3ccc(C(=O)N[C@H]4CC[C@H](N5CCN(CC6CC6)CC5)CC4)cc3OC)nc2N1C(C)C [volasertib]
Outline: as §1

[3] = compound: CCn1c(C(=O)N(C2CC2)C2CC2)cc2c3c(ncn3C)c(Nc3cc(C)n(C)n3)nc21
Outline: as §1

[4] = compound: CCn1cc(-c2ccnc3[nH]c(-c4cccc(CN(C)C)c4)cc23)c(-c2ccc(NC(=O)N(C)C)cc2)n1
Outline: as §1

[5] = compound: CN1CCC(CNc2ccc3ncc(-c4cccc(OC(F)(F)F)c4)n3n2)CC1
Outline: as §1

saracatinib = compound: CN1CCN(CCOc2cc(OC3CCOCC3)c3c(Nc4c(Cl)ccc5c4OCO5)ncnc3c2)CC1 [saracatinib]
Outline: as §1

sotrastaurin = compound: CN1CCN(c2nc(C3=C(c4c[nH]c5ccccc45)C(=O)NC3=O)c3ccccc3n2)CC1 [sotrastaurin]
Outline: as §1

Sequence of UniProt P78406 (P78406 whole entry, looked up): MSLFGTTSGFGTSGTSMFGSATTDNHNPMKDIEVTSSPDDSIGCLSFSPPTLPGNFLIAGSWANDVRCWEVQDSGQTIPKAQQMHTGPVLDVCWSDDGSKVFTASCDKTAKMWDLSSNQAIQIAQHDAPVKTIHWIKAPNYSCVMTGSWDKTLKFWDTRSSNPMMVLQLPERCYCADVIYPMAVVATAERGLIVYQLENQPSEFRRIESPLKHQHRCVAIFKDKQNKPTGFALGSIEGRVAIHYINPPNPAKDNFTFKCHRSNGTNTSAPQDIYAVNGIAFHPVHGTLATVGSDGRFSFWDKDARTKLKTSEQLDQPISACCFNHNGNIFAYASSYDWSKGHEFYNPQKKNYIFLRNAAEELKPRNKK
Sequence of UniProt Q15287 (Q15287 whole entry, looked up): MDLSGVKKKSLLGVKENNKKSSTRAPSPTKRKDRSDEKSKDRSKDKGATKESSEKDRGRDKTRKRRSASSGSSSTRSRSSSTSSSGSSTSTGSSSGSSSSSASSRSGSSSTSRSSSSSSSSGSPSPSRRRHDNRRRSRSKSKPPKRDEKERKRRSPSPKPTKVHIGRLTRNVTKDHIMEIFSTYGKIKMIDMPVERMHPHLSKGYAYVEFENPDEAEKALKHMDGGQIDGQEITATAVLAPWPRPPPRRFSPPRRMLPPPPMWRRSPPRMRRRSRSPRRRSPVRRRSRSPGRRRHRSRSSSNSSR
Sequence of UniProt P53805 (P53805 whole entry, looked up): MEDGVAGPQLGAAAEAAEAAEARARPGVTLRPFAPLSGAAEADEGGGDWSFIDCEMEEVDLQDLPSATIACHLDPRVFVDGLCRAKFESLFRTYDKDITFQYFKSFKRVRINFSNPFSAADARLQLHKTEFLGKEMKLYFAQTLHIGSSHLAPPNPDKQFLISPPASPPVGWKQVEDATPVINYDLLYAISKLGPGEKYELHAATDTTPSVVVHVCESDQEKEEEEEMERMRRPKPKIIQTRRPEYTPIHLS
Sequence of UniProt Q9GZR2 (Q9GZR2 whole entry, looked up): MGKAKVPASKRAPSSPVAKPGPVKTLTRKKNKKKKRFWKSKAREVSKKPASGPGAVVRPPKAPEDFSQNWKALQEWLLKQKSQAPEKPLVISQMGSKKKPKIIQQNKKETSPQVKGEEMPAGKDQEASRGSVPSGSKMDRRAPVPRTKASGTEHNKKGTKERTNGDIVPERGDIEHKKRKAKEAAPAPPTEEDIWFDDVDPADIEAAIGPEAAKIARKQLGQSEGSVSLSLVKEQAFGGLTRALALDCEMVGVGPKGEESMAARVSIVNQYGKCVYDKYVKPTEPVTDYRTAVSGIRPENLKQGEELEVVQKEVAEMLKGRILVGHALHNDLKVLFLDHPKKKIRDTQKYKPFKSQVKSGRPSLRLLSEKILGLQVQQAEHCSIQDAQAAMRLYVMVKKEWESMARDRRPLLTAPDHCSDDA
Sequence of UniProt P60059 (P60059 whole entry, looked up): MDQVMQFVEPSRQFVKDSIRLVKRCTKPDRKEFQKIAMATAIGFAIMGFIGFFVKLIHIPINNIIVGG
Sequence of UniProt Q8NBX0 (Q8NBX0 whole entry, looked up): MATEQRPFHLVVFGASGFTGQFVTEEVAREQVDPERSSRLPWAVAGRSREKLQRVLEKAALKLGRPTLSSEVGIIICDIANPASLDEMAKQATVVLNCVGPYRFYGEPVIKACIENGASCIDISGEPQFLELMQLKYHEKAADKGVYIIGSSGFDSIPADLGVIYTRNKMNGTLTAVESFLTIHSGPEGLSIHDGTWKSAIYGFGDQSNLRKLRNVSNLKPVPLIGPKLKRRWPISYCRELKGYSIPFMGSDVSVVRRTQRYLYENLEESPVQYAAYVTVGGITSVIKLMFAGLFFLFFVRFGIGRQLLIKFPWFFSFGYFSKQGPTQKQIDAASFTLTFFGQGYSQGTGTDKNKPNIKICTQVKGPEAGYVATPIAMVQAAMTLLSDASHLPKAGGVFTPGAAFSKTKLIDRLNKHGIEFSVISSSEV
Sequence of UniProt Q13530 (Q13530 whole entry, looked up): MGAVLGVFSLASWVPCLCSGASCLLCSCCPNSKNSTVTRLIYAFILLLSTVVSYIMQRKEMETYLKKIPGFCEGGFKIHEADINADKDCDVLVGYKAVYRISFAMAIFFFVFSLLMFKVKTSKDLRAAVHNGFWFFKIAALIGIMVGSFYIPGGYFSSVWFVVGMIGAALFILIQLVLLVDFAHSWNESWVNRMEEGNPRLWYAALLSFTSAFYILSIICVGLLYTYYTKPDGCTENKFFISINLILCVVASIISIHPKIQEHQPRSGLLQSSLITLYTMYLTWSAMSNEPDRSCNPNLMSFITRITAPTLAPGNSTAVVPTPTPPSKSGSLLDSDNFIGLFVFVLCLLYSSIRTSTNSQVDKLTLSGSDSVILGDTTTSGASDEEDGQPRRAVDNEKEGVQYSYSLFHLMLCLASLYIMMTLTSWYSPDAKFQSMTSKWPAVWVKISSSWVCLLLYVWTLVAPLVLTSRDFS
Sequence of UniProt Q8WZA2 (Q8WZA2 whole entry, looked up): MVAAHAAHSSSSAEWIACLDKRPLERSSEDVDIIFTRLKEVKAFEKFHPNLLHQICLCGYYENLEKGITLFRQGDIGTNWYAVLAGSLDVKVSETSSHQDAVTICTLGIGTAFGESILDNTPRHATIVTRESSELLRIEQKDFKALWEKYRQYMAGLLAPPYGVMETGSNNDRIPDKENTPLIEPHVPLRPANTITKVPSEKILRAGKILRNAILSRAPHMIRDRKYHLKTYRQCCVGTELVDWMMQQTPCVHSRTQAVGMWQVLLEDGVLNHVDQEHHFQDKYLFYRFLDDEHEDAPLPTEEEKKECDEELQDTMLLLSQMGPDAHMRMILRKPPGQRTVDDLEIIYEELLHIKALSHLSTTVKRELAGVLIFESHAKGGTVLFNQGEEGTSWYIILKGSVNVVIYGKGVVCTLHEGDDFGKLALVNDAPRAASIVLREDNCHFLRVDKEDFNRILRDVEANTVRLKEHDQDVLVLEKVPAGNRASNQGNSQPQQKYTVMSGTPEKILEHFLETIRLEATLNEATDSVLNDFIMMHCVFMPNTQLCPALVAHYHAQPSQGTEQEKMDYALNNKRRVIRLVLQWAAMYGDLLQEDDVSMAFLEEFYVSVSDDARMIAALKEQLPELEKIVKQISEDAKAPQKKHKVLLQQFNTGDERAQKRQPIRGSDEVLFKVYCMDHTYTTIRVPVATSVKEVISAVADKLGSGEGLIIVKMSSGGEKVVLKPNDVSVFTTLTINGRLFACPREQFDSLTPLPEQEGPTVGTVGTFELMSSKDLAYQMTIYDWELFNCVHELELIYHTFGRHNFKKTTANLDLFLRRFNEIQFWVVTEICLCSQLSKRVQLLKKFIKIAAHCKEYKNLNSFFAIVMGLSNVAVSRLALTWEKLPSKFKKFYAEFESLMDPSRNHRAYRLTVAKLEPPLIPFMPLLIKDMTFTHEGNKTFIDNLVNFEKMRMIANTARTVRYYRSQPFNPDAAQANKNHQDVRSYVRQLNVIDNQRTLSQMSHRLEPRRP
Sequence of UniProt Q9H7N4 (Q9H7N4 whole entry, looked up): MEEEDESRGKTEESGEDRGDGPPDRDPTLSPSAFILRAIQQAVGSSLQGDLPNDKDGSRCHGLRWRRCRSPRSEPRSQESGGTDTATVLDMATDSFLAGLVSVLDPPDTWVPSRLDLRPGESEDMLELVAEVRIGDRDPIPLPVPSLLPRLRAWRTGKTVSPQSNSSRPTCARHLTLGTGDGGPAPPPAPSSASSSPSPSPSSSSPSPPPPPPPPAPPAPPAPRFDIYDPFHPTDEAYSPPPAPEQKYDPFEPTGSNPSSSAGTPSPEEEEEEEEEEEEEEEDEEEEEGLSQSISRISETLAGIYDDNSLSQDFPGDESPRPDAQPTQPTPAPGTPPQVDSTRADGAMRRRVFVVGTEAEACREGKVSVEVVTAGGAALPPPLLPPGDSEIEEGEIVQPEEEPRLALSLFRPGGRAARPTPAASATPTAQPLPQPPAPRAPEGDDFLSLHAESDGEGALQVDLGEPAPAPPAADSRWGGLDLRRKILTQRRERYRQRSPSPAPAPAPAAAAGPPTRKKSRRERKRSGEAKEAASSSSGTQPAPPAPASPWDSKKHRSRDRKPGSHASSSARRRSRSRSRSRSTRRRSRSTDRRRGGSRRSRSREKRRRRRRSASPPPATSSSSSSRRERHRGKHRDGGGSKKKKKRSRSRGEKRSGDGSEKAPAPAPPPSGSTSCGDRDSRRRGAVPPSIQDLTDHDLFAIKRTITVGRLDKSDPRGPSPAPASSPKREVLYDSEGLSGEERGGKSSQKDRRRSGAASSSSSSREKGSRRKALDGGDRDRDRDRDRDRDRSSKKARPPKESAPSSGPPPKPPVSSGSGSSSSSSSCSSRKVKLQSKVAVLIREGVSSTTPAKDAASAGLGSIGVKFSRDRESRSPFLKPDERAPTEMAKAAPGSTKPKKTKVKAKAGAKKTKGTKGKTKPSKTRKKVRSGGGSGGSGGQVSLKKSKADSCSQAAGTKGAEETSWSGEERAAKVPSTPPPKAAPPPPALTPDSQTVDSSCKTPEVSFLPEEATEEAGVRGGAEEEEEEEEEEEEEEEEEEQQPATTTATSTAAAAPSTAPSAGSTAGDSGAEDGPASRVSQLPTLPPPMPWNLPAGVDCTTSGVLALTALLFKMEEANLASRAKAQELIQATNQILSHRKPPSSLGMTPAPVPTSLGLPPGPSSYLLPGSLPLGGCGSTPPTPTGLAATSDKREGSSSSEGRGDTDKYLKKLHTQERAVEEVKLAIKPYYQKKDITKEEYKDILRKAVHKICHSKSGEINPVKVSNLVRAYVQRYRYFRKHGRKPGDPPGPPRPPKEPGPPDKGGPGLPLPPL

Work on SERINC3 (UniProt Q13530) yielded a log2 fold change (vemurafenib) of 0.05, a log2 fold change [1] of 0.074 and a log2 fold change (barasertib) of -0.02. The log2 fold change [2] was 0.039, the log2 fold change (volasertib) was 0.066 and the log2 fold change [3] was -0.05. For the same target, the log2 fold change [4] was -0.443 (active), the log2 fold change [5] was 0.224 and the log2 fold change (saracatinib) was 0.052. It also gave a log2 fold change (sotrastaurin) of 0.081.
RAE1 (UniProt P78406) showed a log2 fold change (vemurafenib) of -0.017, a log2 fold change [1] of -0.021 and a log2 fold change (barasertib) of -0.051. It also gave a log2 fold change [2] of 0.04, a log2 fold change (volasertib) of -0.081 and a log2 fold change [3] of 0.018. The log2 fold change [4] was -0.355 (active), the log2 fold change [5] was 0.131 and the log2 fold change (saracatinib) was 0.039. It also gave a log2 fold change (sotrastaurin) of 0.044.
SCAF1 (UniProt Q9H7N4) showed a log2 fold change (vemurafenib) of 0.027, a log2 fold change [1] of 0.093 and a log2 fold change (barasertib) of 0.079. The log2 fold change [2] was 0.089, the log2 fold change (volasertib) was -0.114 and the log2 fold change [3] was 0.05. It also gave a log2 fold change [4] of -0.041, a log2 fold change [5] of 0.008 and a log2 fold change (saracatinib) of 0.009. It also gave a log2 fold change (sotrastaurin) of -0.029.
RAPGEF4 (UniProt Q8WZA2) was tested, and the log2 fold change (vemurafenib) was 0.157, the log2 fold change [1] was 0.077 and the log2 fold change (barasertib) was 0.022. For the same target, the log2 fold change [2] was 0.174, the log2 fold change (volasertib) was 0.049 and the log2 fold change [3] was -0.259. For the same target, the log2 fold change [4] was -0.887 (active), the log2 fold change [5] was 0.391 and the log2 fold change (saracatinib) was 0.037. It also gave a log2 fold change (sotrastaurin) of 0.001.
Target REXO4 (UniProt Q9GZR2) has a log2 fold change (vemurafenib) of -0.018, a log2 fold change [1] of 0.007 and a log2 fold change (barasertib) of 0.088. It also gave a log2 fold change [2] of 0.013, a log2 fold change (volasertib) of -0.034 and a log2 fold change [3] of 0. For the same target, the log2 fold change [4] was 0.452 (active), the log2 fold change [5] was -0.184 and the log2 fold change (saracatinib) was -0.002. For the same target, the log2 fold change (sotrastaurin) was 0.013.
RCAN1 (UniProt P53805) was tested, and the log2 fold change (vemurafenib) was 0.028, the log2 fold change [1] was 0.061 and the log2 fold change (barasertib) was 0.034. For the same target, the log2 fold change [2] was -0.022, the log2 fold change (volasertib) was -0.026 and the log2 fold change [3] was -0.06. The log2 fold change [4] was -0.024, the log2 fold change [5] was 0.041 and the log2 fold change (saracatinib) was 0.025. For the same target, the log2 fold change (sotrastaurin) was -0.056.
SCML2 (UniProt Q9UQR0) gave a log2 fold change (vemurafenib) of 0.033, a log2 fold change [1] of -0.006 and a log2 fold change (barasertib) of -0.028. The log2 fold change [2] was -0.007, the log2 fold change (volasertib) was -0.018 and the log2 fold change [3] was 0.02. It also gave a log2 fold change [4] of 0.033, a log2 fold change [5] of 0.032 and a log2 fold change (saracatinib) of 0.064. For the same target, the log2 fold change (sotrastaurin) was -0.067.
RNPS1 (UniProt Q15287) gave a log2 fold change (vemurafenib) of -0.03, a log2 fold change [1] of 0.001 and a log2 fold change (barasertib) of -0.008. It also gave a log2 fold change [2] of -0.175, a log2 fold change (volasertib) of 0.043 and a log2 fold change [3] of -0.022. For the same target, the log2 fold change [4] was 0.02, the log2 fold change [5] was 0.077 and the log2 fold change (saracatinib) was -0.04. For the same target, the log2 fold change (sotrastaurin) was -0.003.
With RAP1GAP isoform 4 (UniProt P47736) the log2 fold change (vemurafenib) was 0.009, the log2 fold change [1] was 0.055 and the log2 fold change (barasertib) was 0.008. It also gave a log2 fold change [2] of 0.044, a log2 fold change (volasertib) of -0.075 and a log2 fold change [3] of 0.003. The log2 fold change [4] was -0.038, the log2 fold change [5] was 0.02 and the log2 fold change (saracatinib) was 0.06. The log2 fold change (sotrastaurin) was 0.029.
In the case of SEC61G (UniProt P60059), the log2 fold change (vemurafenib) is reported as 0.015, the log2 fold change [1] is reported as -0.079 and the log2 fold change (barasertib) is reported as 0.175. It also gave a log2 fold change [2] of 0.159, a log2 fold change (volasertib) of 0.033 and a log2 fold change [3] of -0.067. The log2 fold change [4] was -0.118, the log2 fold change [5] was 0.405 and the log2 fold change (saracatinib) was -0.276. For the same target, the log2 fold change (sotrastaurin) was -0.184.
RAD50 isoform 2 (UniProt Q92878) showed a log2 fold change (vemurafenib) of 0.004, a log2 fold change [1] of 0.013 and a log2 fold change (barasertib) of 0.025. It also gave a log2 fold change [2] of -0.011, a log2 fold change (volasertib) of -0.047 and a log2 fold change [3] of 0.039. For the same target, the log2 fold change [4] was -0.024, the log2 fold change [5] was -0.024 and the log2 fold change (saracatinib) was 0. The log2 fold change (sotrastaurin) was 0.036.
Work on SESN2 (UniProt P58004) yielded a log2 fold change (vemurafenib) of -0.008, a log2 fold change [1] of 0.025 and a log2 fold change (barasertib) of 0.049. The log2 fold change [2] was -0.103, the log2 fold change (volasertib) was -0.066 and the log2 fold change [3] was 0.019. The log2 fold change [4] was 0.02, the log2 fold change [5] was -0.105 and the log2 fold change (saracatinib) was -0.043. It also gave a log2 fold change (sotrastaurin) of 0.047.
Work on RCOR3 isoform 3 (UniProt Q9P2K3) yielded a log2 fold change (vemurafenib) of -0.03, a log2 fold change [1] of -0.01 and a log2 fold change (barasertib) of -0.003. The log2 fold change [2] was -0.001, the log2 fold change (volasertib) was -0.012 and the log2 fold change [3] was 0.029. For the same target, the log2 fold change [4] was -0.017, the log2 fold change [5] was 0.003 and the log2 fold change (saracatinib) was 0.03. The log2 fold change (sotrastaurin) was -0.015.
With SCCPDH (UniProt Q8NBX0) the log2 fold change (vemurafenib) was -0.013, the log2 fold change [1] was -0.054 and the log2 fold change (barasertib) was 0.118. It also gave a log2 fold change [2] of 0.128, a log2 fold change (volasertib) of 0.055 and a log2 fold change [3] of -0.107. The log2 fold change [4] was -0.12, the log2 fold change [5] was 0.233 and the log2 fold change (saracatinib) was -0.092. The log2 fold change (sotrastaurin) was 0.094.
Target SAMD4A (UniProt Q9UPU9) has a log2 fold change (vemurafenib) of -0.032, a log2 fold change [1] of -0.376 and a log2 fold change (barasertib) of 0.005. For the same target, the log2 fold change [2] was 0.05, the log2 fold change (volasertib) was 0.014 and the log2 fold change [3] was -0.292. The log2 fold change [4] was 1.12, the log2 fold change [5] was 0.115 and the log2 fold change (saracatinib) was 0.07. The log2 fold change (sotrastaurin) was 0.01.
